{"source": "the supplement of paper PMC10338343", "note": "± gives the standard deviation."}
{"tested_on": "EfPiwi piRISC loaded with piRNA #1 (26 nt)", "experiment": "pre-steady-state target cleavage rate (min^-1); auxiliary factor: 500 nM Ephydatia muelleri Gtsf1; guide: piRNA #1 5'p-UGAGGUAGUAGGUUGUAUAGUAUCCA; MIWI and MILI are mouse PIWI proteins and EfPiwi is from a freshwater sponge; tags in brackets are library labels; higher = faster piRNA-guided slicing of the target", "how_it_was_run": "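The pre-steady-state cleavage rate was calculated from a burst-and-steady-state fit. Data came from Cleave-'n-Seq, in which […] transcribed, DNA-blocked target RNA library was mixed with 1 nM active affinity-purified piRISC carrying one synthetic guide, with or without 500 nM GTSF1 partner protein, in HEPES–potassium acetate buffer at 33 °C for 0–8 or 0–960 min. Uncleaved targets were sequenced and normalised to depth and to weakly complementary targets, three trials were pooled, and k3 was capped at 0.0001 min^-1.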"}
{"sequence": "GGAGAGGAUACUAUACAACCUACAACCUGA", "pre-steady-state target cleavage rate": "0.00332 ± 0.0014"}
{"sequence": "GGAGAGGAUACUAUACAAUCCUACUACCUCA", "pre-steady-state target cleavage rate": "0.00878 ± 0.0059"}
{"sequence": "GGAGAGGAUACUAUACAACCUACUAGGAGA [g6:g25:cont:t1A]", "pre-steady-state target cleavage rate": "0.00363 ± 0.0023"}
{"sequence": "GGAGUGGAUACUAUACGAACCUACUACCUCA", "pre-steady-state target cleavage rate": "0.00789 ± 0.0039"}
{"sequence": "GGAGUGGAUACUAUACAACCUACUAGCACA", "pre-steady-state target cleavage rate": "0.00246 ± 0.0018"}
{"sequence": "GGAGACCAUACUAUACAACCUACUACCUUA", "pre-steady-state target cleavage rate": "0.0127 ± 0.0048"}
{"sequence": "GGAGUGGAUACUAUACAACUCUACUACCUCA", "pre-steady-state target cleavage rate": "0.00493 ± 0.003"}
{"sequence": "GGAGACCUUAACUAUACAACCUACUACCUCA", "pre-steady-state target cleavage rate": "0.113 ± 0.039"}
{"sequence": "GGAGACGAUACUAUACAACCUACUACGUCA", "pre-steady-state target cleavage rate": "0.00658 ± 0.002"}
{"sequence": "GGAGACCUAACUAUACAACCUAGUACCACA", "pre-steady-state target cleavage rate": "0.00588 ± 0.0049"}
{"sequence": "GGAGACCUUACUAUACAACCUACUAGCUCA", "pre-steady-state target cleavage rate": "0.00255 ± 0.0017"}
{"sequence": "GGAGACGAUACUAUACAACCUAGUACCUGA", "pre-steady-state target cleavage rate": "0.00389 ± 0.001"}
{"sequence": "GGAGACGAUACUAUACAAUCCUACUACCUCA", "pre-steady-state target cleavage rate": "0.0069 ± 0.004"}
{"sequence": "GGAGACCUAACAAAACAACCUACUACCUCA", "pre-steady-state target cleavage rate": "0.00903 ± 0.0046"}
{"sequence": "GGAGAGGAUACUAUACAACCUACUCCUCA", "pre-steady-state target cleavage rate": "0.00473 ± 0.0025"}
{"sequence": "GGAGACGAUACUAUACAACCUAGUAGCUCA", "pre-steady-state target cleavage rate": "0.00474 ± 0.0023"}
{"sequence": "GGAGUGGAUACUAUACAACCUUCUUCCUCA", "pre-steady-state target cleavage rate": "0.00355 ± 0.0026"}
{"sequence": "GGAGACGAUACUAAACAACCUAGUACCUCA", "pre-steady-state target cleavage rate": "0.00281 ± 0.0023"}
{"sequence": "GGAGUCGAUACUAUACAACGUACUACCUCA", "pre-steady-state target cleavage rate": "0.00501 ± 0.0019"}
{"sequence": "GGAGACCAUACUUUACAACCUACUACCUGA", "pre-steady-state target cleavage rate": "0.00591 ± 0.0031"}
{"sequence": "GGAGACGAUAGCUAUACAACCUACUACCUCA", "pre-steady-state target cleavage rate": "0.0112 ± 0.0049"}
{"sequence": "GGAGACCUAACUAUACAACCUACUACCUACA", "pre-steady-state target cleavage rate": "0.00795 ± 0.0042"}
{"sequence": "GGAGACCAUACUAUACAACCUAGUACCUGA", "pre-steady-state target cleavage rate": "0.00278 ± 0.0021"}
{"sequence": "GGAGACCUUACUAUACAACCCUACUACCUCA", "pre-steady-state target cleavage rate": "0.00411 ± 0.0037"}
{"sequence": "GGAGUGGAUACUAUACAACGAUCUACCUCA", "pre-steady-state target cleavage rate": "0.00198 ± 0.0014"}
{"sequence": "GGAGACGAUACUAUACAGACCUACUACCUCA", "pre-steady-state target cleavage rate": "0.0101 ± 0.0034"}
{"sequence": "GGAGACCUAAGCUAUACAACCUACUACCUCA", "pre-steady-state target cleavage rate": "0.184 ± 0.066"}
{"sequence": "GGAGACCUAUGAUAACAACCUACUAGCACA", "pre-steady-state target cleavage rate": "< 0.0001"}
{"sequence": "GGAGACCUAACUAUACAACCUACUACCUAA", "pre-steady-state target cleavage rate": "0.0641 ± 0.025"}
{"sequence": "GGAGACCUAUGUAUACAACCAAGUACCUCA", "pre-steady-state target cleavage rate": "< 0.0001"}
{"sequence": "GGAGACGAUUCUAUACAACCUACUAGCUCA", "pre-steady-state target cleavage rate": "0.00278 ± 0.0019"}
{"sequence": "GGAGACCAUACUAUACAACCAACUACCUGA", "pre-steady-state target cleavage rate": "0.00258 ± 0.0022"}
{"sequence": "GGAGUGGAUACUAUACAACCUGCUACCUCA", "pre-steady-state target cleavage rate": "0.0792 ± 0.029"}
{"sequence": "GGAGUGGAUACUAUACAAACCUACUACCUCA", "pre-steady-state target cleavage rate": "0.0643 ± 0.023"}
{"sequence": "GGAGUGGAUACUAUACAACCUACUACCUGA", "pre-steady-state target cleavage rate": "0.0069 ± 0.0028"}
{"sequence": "GGAGUCGAUACUAUACAACCUACUACGUCA", "pre-steady-state target cleavage rate": "0.00643 ± 0.0028"}
{"sequence": "GGAGACCAUACUAUACAGCCUACUACCUCA", "pre-steady-state target cleavage rate": "0.16 ± 0.053"}
{"sequence": "GGAGACCAUACUAUACAACCAACUAGCUCA", "pre-steady-state target cleavage rate": "0.0061 ± 0.0043"}
{"sequence": "GGAGAGGAUACUAUACAACCUAGAACCUCA", "pre-steady-state target cleavage rate": "0.00379 ± 0.0022"}
{"sequence": "GGAGAGGAUACUAUACAACCAAGUACCUCA", "pre-steady-state target cleavage rate": "0.00282 ± 0.002"}
